About 83,000 compounds went through this panel and 20% of them were active in at least one assay; those are over-represented in the sample as a whole.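 How to read the values: 0–100, growth inhibition (40 = 60% inhibited); 0, no net growth; -100 to 0, cell death (-40 = 40% of starting cells died; -100 = all dead).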 Unmarked numbers belong to inactive results. Calls of active or inactive are those of the source. Rule for the calls: active = growth percent below 10; inactive = the rest.
Columns and labels:
Experiment in all cases: NCI-60 one-dose screen, 48 h (100 = growth as untreated, 0 = no growth, -100 = all killed)
Conditions in all cases: 10 µM unless noted
RPMI-8226 leukemia = tested on: RPMI-8226 leukemia
OVCAR-8 ovarian = tested on: OVCAR-8 ovarian
OVCAR-5 ovarian = tested on: OVCAR-5 ovarian
OVCAR-4 ovarian = tested on: OVCAR-4 ovarian
SK-OV-3 ovarian = tested on: SK-OV-3 ovarian
OVCAR-3 ovarian = tested on: OVCAR-3 ovarian
HS 578T breast = tested on: HS 578T breast
NCI/ADR-RES ovarian = tested on: NCI/ADR-RES ovarian
IGROV1 ovarian = tested on: IGROV1 ovarian

Structure (SMILES) | growth (RPMI-8226 leukemia) | growth (OVCAR-8 ovarian) | growth (OVCAR-5 ovarian) | growth (OVCAR-4 ovarian) | growth (SK-OV-3 ovarian) | growth (OVCAR-3 ovarian) | growth (HS 578T breast) | growth (NCI/ADR-RES ovarian) | growth (IGROV1 ovarian)
COc1ccc2cc(-c3cnc4nonc4n3)ccc2c1 | 0.566% (active) | 23.9% | 76% | 50% | 71% | 11.1% | 13.9% | -4.57% (active) | 
Cc1ccc2[nH]c(-c3ccc(S(C)(=O)=O)cc3)c(/C=N/N=C(N)N)c2c1 | 39.2% | 58.4% | 101% | 90.7% | 57.7% | 27.6% | 50.5% | 49.4% | 76.2%
COc1cccc(/C=C2\COc3ccc(O)cc3C2=O)c1 | -24.8% (active) | 80.7% | 101% | 95% | 114% | 78.4% | 91.1% | 89.9% | 84.4%
O=C1OCC2=C1C(c1cccc(F)c1)c1cc3c(cc1N2CCO)OCO3 (configuration not stated) | 17.5% | 34.5% | 63.6% | 57.3% | 19.5% | 2.41% (active) | 17.8% | 25.4% | 40%
COc1ccc(C2=C/C(=C\c3ccc(Cl)cc3)C(=O)N2/N=C/c2ccc(Cl)cc2)cc1 | 101% | 83.5% |  | 79.2% | 88.6% | 99.6% | 91.4% | 104% | 91.2%
C[Se]C(=O)CC1=C2C=C(F)C=CC2/C(=C\c2ccc(S(C)=O)cc2)C1C (configuration not stated) | -23.9% (active) | -66.1% (active) | 17.6% | 26.7% | 6.54% (active) | -7.75% (active) | 2.31% (active) | 2.59% (active) | 
Cc1cc2nc(-c3c(-c4ccc(F)cc4)nc4sccn34)[nH]c2cc1C | 87.9% | 96% | 111% | 94.7% | 94.9% | 102% | 103% | 91.6% | 95.9%
CC(C)=CC(=O)N[C@@H]1CC2CCC3C(CC[C@@]4(C)C3CC[C@@H]4C(C)N(C)C)[C@@]2(C)C[C@@H]1O (some centres not stated) | -2.36% (active) | 81.8% | 81.4% | 11.5% | 81.3% | 46.5% | 59.7% | 52.5% | 61.9%
C[C@@H](CO)[C@@H]1CC[C@]2(C(=O)N3CCN(C)CC3)CC[C@]3(C)[C@H](CC[C@@H]4[C@@]5(C)CC[C@H](O)C(C)(C)[C@@H]5CC[C@]43C)[C@@H]12 | 38.2% | 80.3% | 101% | 78.3% | 108% | 87.7% | 85.2% | 84.5% | 74%
C#CC#CC#CC#CC#CC#CC#CC#CC[C@H]1OC[C@@H](COC(=O)O[C@@H](C(=O)O[C@H]2C[C@@]3(O)[C@@H](OC(=O)c4ccccc4)[C@@H]4[C@]5(OC(C)=O)CO[C@@H]5C[C@H](O)[C@@]4(C)C(=O)[C@H](OC(C)=O)C(=C2C)C3(C)C)[C@@H](NC(=O)c2ccccc2)c2ccccc2)O1 | 26% | 59.7% | 47% | 68.3% | 61.7% | 22.6% | 44.3% | 108% | 49.2%
O=C(CCl)Nc1ccc2c(Nc3cc(O)ccc3Cl)ncnc2c1 | -45.9% (active) | -33.9% (active) | -74.7% (active) | -65.2% (active) | -4.95% (active) | -83.4% (active) | 4.71% (active) | -39.8% (active) | -71.2% (active)
C=NNc1ccccc1 | 97.6% | 95.1% | 109% | 102% | 102% | 102% | 97.7% | 84.4% | 88.7%
COc1ccc(-c2ccc(-c3ccc(C(=N)N)cn3)s2)cc1 | 20.1% | 65.2% | 92.5% | 113% | 90.6% | 83.9% | 97.4% | 101% | 89%
Cc1ncc(C(=O)Nc2ccc(CN3CCN(C)CC3)c(C(F)(F)F)c2)cc1C#Cc1cnc(N)c2ccncc12 | -43.7% (active) | -35.5% (active) | -13.6% (active) | -16.9% (active) | -34.7% (active) | -43.6% (active) | -19% (active) | -25.1% (active) | -42.5% (active)
O=C(O)CCCc1cnc2c3sccc3nc(SCc3c(Cl)cccc3Cl)n12 | 51.6% |  | 80.5% | 59.7% | 36.5% | 7.34% (active) | 39.5% | 45.7% | 54.1%
CCOC(=O)NN1CC(O)=C(c2nc(-c3ccc(Br)cc3)cs2)C1=N | 115% |  | 89.5% | 118% | 108% | 99.9% | 110% | 108% | 53%
Nc1ccc([N+](=O)[O-])cc1N=C/C=C/c1ccccc1 | 25.6% | 79.9% | 90.9% | 79.4% | 87.6% | 84.1% | 67.4% | 50.9% | 
COc1ccc(C2=Nc3c(N)ncnc3NC(c3cccc(Nc4ccnc5cc(C(F)(F)F)ccc45)c3)C2)cc1 (configuration not stated) | 11.8% | 67.9% | 92.3% | 67.2% | 69.3% | 78.2% | 55.3% | 65.3% | 66.4%
CCn1cc(CNc2ccc(C(=O)Nc3cc4cc(OC)c(OC)cc4c(C)n3)cc2)c(C)n1 | -0.529% (active) | 1.1% (active) | 72.9% | 25% | 86.8% | 33.7% | 82.7% | 13.4% | 56.1%
C[C@@H]1O[C@@H](O[C@@H]2C[C@H](c3ccc4c(c3O)C(=O)C3=C(C4=O)[C@@]4(O)C(=O)C[C@](C)(O)C[C@@]4(O)C=C3)O[C@H](C)[C@H]2O)C[C@H](O)[C@@H]1O | 92% | 96.7% | 102% | 92% | 106% | 105% | 94.4% | 91.8% | 91.2%
O=C(Nc1nc(C(=O)N2CCN(C(c3ccccc3)c3ccccc3)CC2)cs1)c1ccc(NC2CCCCC2)c([N+](=O)[O-])c1 | 64.2% | 80.4% | 89.2% | 68.9% | 89.8% | 92.2% | 90.2% | 77% | 79.6%
COc1cccc(C(=O)OCC(O)C(=O)NC23CC4CC(CC(C4)C2)C3)c1 (configuration not stated) | 101% | 95.3% | 100% | 99.4% | 99.5% | 111% | 98.8% | 95.2% | 104%
O=C1c2cccnc2C(=O)c2c1c(C(=O)OCCCN1CCCCC1)c1ccccn21 | -28.3% (active) | -32% (active) |  | -61.8% (active) | -40.6% (active) | 0.168% (active) | -16% (active) | -13.3% (active) | -5% (active)
CCCC(O)Cn1ncc(C(=O)OCC)c1NC(=O)NCc1cccc(F)c1 (configuration not stated) | 75.2% | 94.8% | 100% | 87.2% | 100% | 99.7% | 110% | 95.5% | 97.2%
COc1cc2cc(NCc3ccc(OC(F)F)cc3)nc(C)c2cc1OC | 42.5% | 71.3% | 56.1% | 74.2% | 57.6% | 77% | 77.6% | 56.3% | 48.2%
COc1ccc2cc(Cn3cc[n+](Cc4ccc5ccccc5c4)c3)ccc2c1 | 1.54% (active) | 8.73% (active) | 45.6% | 8.75% (active) | 29.8% | 4.18% (active) | 46.3% | 102% | -9.16% (active)

— PubChem BioAssay (NCI)
